Rows were chosen to be rich in hits. Some 2.6% of all compounds tested hit in one or more screens of this group.
Cruzain Triton: qHTS Assay for Promiscuous and Specific Inhibitors of Cruzain (with detergent); Cruzipain (Trypanosoma cruzi), P25779; purified cruzain, Z-FR-AMC fluorescence, 0.01% Triton; Potency, µM, for inactives: max response, negative = inhibition, actives largely listed as inhibitors; actives 0.43% (n = 200,000);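 also: plate controls were neutral wells for no effect and buffer without enzyme for full effect; nearly all actives have a fitted effect of over 40% in size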
Target sequence (P25779 123-467 limits assumed): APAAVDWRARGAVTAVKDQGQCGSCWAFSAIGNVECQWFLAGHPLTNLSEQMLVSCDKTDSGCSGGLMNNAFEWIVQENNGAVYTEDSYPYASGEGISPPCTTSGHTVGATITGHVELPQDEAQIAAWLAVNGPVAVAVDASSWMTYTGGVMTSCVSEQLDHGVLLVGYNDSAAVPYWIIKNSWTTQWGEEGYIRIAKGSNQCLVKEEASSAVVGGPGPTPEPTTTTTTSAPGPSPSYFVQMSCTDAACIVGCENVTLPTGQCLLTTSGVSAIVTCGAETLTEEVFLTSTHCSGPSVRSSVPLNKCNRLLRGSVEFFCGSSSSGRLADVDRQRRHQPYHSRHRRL
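Z-FR-AMC hydrolysis (2 uM substrate) by cruzain (1.5 nM) monitored kinetically at ex 360/em 450 nm after 15 min room-temperature compound exposure; 0.01% Triton X-100, pH 5.5, 5 mM DTT.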
Cruzain inh noDet: qHTS Assay for Promiscuous and Specific Inhibitors of Cruzain (without detergent) | Potency, µM, for inactives: max response, negative = inhibition, usual class: inhibitors | purified cruzain, Z-FR-AMC fluorescence, no detergent | Cruzipain (Trypanosoma cruzi), P25779 | actives 2.3% (n = 200,000);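 also: plate controls were enzyme without inhibitor for no effect and buffer without enzyme for full effect; nearly all actives have a fitted effect of over 40% in size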
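Detergent-free condition (0.00005% Triton X-100) in acetate buffer pH 5.5 with DTT. 1.5 nM enzyme and compound were pre-mixed 15 min, then 2 uM Z-FR-AMC substrate added; reaction progress from fluorescence change between first and third reads (60 s).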
* marks the source's active call; other numbers are inactive results; ? = inconclusive. Calls follow the shape of the dose curve; as a rule, active = well fitted curve in the direction sought with a large enough effect; inconclusive = small, poorly fitted or top-dose-only effect, or another doubt; inactive = no such curve, though single readings can be large; an effect the other way counts as inactive or inconclusive. Potency is read from the fitted curve at half-maximal effect.

SMILES | Cruzain Triton | Cruzain inh noDet
CNc1nnc(-c2cc3cc(Cl)ccc3oc2=O)s1 | -4.5% | 2.0%
Cc1cc(Oc2nc3c(C)cccn3c(=O)c2/C=C(\C#N)S(=O)(=O)c2ccc(Cl)cc2)ccc1Cl | -0.6% | 12.6µM*
C[C@@H]1O[C@H](OC2[C@@H](O)[C@H](O)C(O)[C@H](O)[C@H]2O)[C@@H](N)C[C@@H]1N=C(N)C(=O)O (stereo partly drawn) | -3.0% | 0.6%
COc1ccc(Nc2nnc(SC(C(=O)Nc3ccc(OC)c(Cl)c3)c3ccccc3)s2)cc1 (stereo not drawn) | -0.7% | 6.31µM*
O=C(NCCCN1CCN(c2ccc(F)cc2)CC1)c1sc2ncccc2c1-n1cccc1 | -3.1% | -1.8%
COc1ccc(Nc2nc(C)c3ccccc3n2)cc1 | -4.6% | -4.1%
CCCCC(=O)Nc1nnc(S(=O)(=O)N(C)Cc2ccccc2)s1 | -2.0% | 0.5%
N#Cc1cccc(CS(=O)(=O)c2ccccc2)c1 | 1.2% | -1.9%
CCn1c(C)cc(/C=C2\SC(=O)N(CC(=O)Nc3ccc(C)c(C)c3)C2=O)c1C | 0.1% | 15.8µM*
CC(C)=CCl | -2.2% | 6.8%
N#Cc1ccccc1CSc1nnc(-c2ccc(Br)cc2)o1 | 0.5% | -2.5%
N#Cc1ccsc1NC(=O)CSc1ncnc2ccccc12 | -8.3% | 15.8µM*
COc1ccc(NC(=O)C(Cc2ccccc2)NS(=O)(=O)c2ccc(Br)s2)cc1OC (stereo not drawn) | -4.9% | -2.8%
CN(C)c1ccc(/C=C2\SC(=S)N(Nc3ncc(C(F)(F)F)cc3Cl)C2=O)cc1 | -9.3% | 12.6µM*
CCc1ccc(NC(=O)Cn2c(=O)n(-c3ccc(OC)cc3)c(=O)c3ccc(C(=O)NCc4ccc(C)cc4)cc32)cc1 | 0.9% | -4.9%
COc1cc(NC(=O)CCc2c(C)nc3c(c(C)nn3-c3ccccc3)c2C)cc(OC)c1OC | 1.4% | 2.9%
COc1ccc(-c2cnnc(N/N=C/C(C)=C/c3ccccc3)n2)cc1 | -3.7% | 10µM*
OCc1ccc(-c2ccc(-c3ccc(CO)s3)o2)s1 | -20.3% | ?
CCOC(=O)C1Oc2ccccc2C(c2ccccc2)=C1C(C)=O (stereo not drawn) | -2.9% | -0.3%
CC1=C(C(=O)OCc2ccc3c(c2)OCO3)C(c2ccccc2)NC(=O)N1 (stereo not drawn) | -3.8% | -5.7%
C/C(=N\NC(=O)CSCc1ccc(Cl)cc1)c1ccc(NC(=O)c2ccccc2)cc1 | -4.0% | 25.1µM*
O=C(COC(=O)CNC(=O)c1ccccc1F)Nc1ccc2c(c1)OCCO2 | 8.91µM* | 3.16µM*
CN(C)CCCNCCCN | 2.9% | -1.2%
CCn1c2ccccc2c2cc(/C=N/NC(=O)c3ccc(O)cc3)ccc21 | ? | 25.1µM*
CC(=O)N[C@H](c1ccccc1)[C@@]1(C)C[C@@H]1[C@@H](C)C(=O)Nc1ccc2ccccc2c1 | -4.2% | -3.5%
SMILES | Cruzain Triton | Cruzain inh noDet
O=C(CSc1ccc(Cl)cc1)Nc1ccc(N2CCN(C(=O)c3ccco3)CC2)cc1 | -1.2% | -10.1%
COc1ccc2c(c1)c(=O)c(S(=O)(=O)c1ccc(Cl)cc1)cn2Cc1cc(C)ccc1C | -3.7% | 10µM*
COc1ccccc1NC(=O)c1oc2ccccc2c1NC(=O)c1ccccc1C(F)(F)F | -3.3% | -1.1%
COCCn1c(SCC(=O)Nc2cc(Cl)ccc2OC)nc2c([nH]c3ccccc32)c1=O | 3.2% | 5.2%
O=C(NCCc1cn2ccsc2n1)C1CCCCC1 | -6.9% | 12.6µM*
CCOc1ccc(NC(=O)CCS(=O)(=O)c2ccc(Br)s2)cc1 | -3.0% | -9.6%
CS(=O)(=O)N1CCC2(CCCN(Cc3ccc(C#N)cc3)C2)CC1 | 3.1% | 1.7%
CCC1CSC(Nc2ccc(C(=O)/C=C/c3ccc(Br)cc3)cc2)=N1 (stereo not drawn) | -11.2% | 25.1µM*
C=CCNc1sc(C(=O)c2ccccc2)c(N)c1-c1nc2ccccc2s1 | -1.4% | 7.94µM*
CC(C)OC(=O)CC(=O)CSc1nc(-c2ccc(F)cc2)cc(-c2ccccc2)c1C#N | -4.6% | -5.7%
Cc1cccc(C)c1N=C1NN=C(c2ccccc2F)CS1 | -6.2% | ?
CCCNC(=O)c1ccc2nc(-c3ccccc3)c(-c3ccccc3)nc2c1 | -9.1% | ?
COc1ccc(N2C(=O)CC(S/C(N)=N/N=C(\C)c3cccs3)C2=O)cc1 (stereo not drawn) | -12.8% | 0.0%
CCOc1ccc(NC(=O)c2cn(C)c(=O)c3cc(OC)c(OC)cc23)cc1 | 0.3% | -1.3%
CC1CCN(S(=O)(=O)c2ccc(S(=O)(=O)NCc3ccccc3)cc2)CC1 | 4.2% | 15.8µM*
C[C@](N)(C(=O)O)c1ccc(-c2nn[nH]n2)cc1 | -1.6% | -0.3%
O=C(NCCc1ccccc1)C(=O)NCC(c1cccnc1)N1CCN(c2ccccc2)CC1 (stereo not drawn) | -1.4% | 3.8%
Cc1ccc(-c2[nH]nc3c2C(c2ccccc2OC(=O)N2CCOCC2)C(C#N)=C(N)O3)cc1 (stereo not drawn) | 2.1% | 25.1µM*
CCOc1ccc(C2C(=O)N(C3CCCCCC3)CC(=O)N2CCC2=CCCCC2)cc1OC (stereo not drawn) | 0.1% | 25.7%
CN(C)c1ccc(N=Cc2nc(-c3ccccc3)oc2OC(=O)c2cccc(Cl)c2)cc1 | -23.1% | 20µM*
Cc1cccc(CN(CC(=O)N/N=C/c2ccco2)S(=O)(=O)c2ccc(Cl)cc2)c1 | -2.6% | 16.9%
O=C(Nc1nc(-c2ccccn2)cs1)c1ccc(Br)s1 | -24.1% | ?
Cc1c(Cc2ccccc2)c(=O)oc2c(CN(C)C)c(O)c(Cl)cc12 | 20µM* | ?
COc1cccc(-c2cc(C(F)(F)F)n3nc(C(=O)N4CCC5(CC4)OCCO5)cc3n2)c1 | -4.6% | ?
CCOc1cc(NC(=S)Nc2cccc(OC)c2)c(OCC)cc1NC(=O)c1ccc(C)cc1 | -1.3% | ?
SMILES | Cruzain Triton | Cruzain inh noDet
Cc1ccc(C(=O)NCC(c2ccc3c(c2)OCO3)N2CCOCC2)cc1C (stereo not drawn) | 1.4% | 6.5%
O=C(Nc1nc(-c2ccccc2)cs1)C1CCCN(S(=O)(=O)c2cccc([N+](=O)[O-])c2)C1 (stereo not drawn) | -3.9% | 7.94µM*
Oc1cc2c(cc1O)[C@@H]1c3ccc(O)c(O)c3OC[C@]1(O)C2 | -1.8% | -4.4%
CCOc1ccccc1CNC(=O)CCc1c(C)nn(-c2ccc(N3CCCC3)nn2)c1C | -2.5% | -8.6%
CC(=O)c1ccc(N2CCN(c3ncnc4c3c(-c3ccccc3)cn4-c3cccc(C)c3)CC2)cc1 | 5.1% | ?
Cn1c(=O)c(-c2cccs2)nc2cncnc21 | -1.2% | -12.6%
COc1cccc(-c2nc(NCc3ccccc3OC)c3ccccc3n2)c1 | -0.9% | 23.4%
COc1ccc(S(=O)(=O)N=C2C=C(C)C(=O)C(C)=C2)cc1 | -2.6% | 12.6µM*
CC(C)c1ccccc1NC(=O)COc1ccc(C(=O)NCCc2ccccc2)cc1 | 0.0% | ?
O=C(Nc1ccc(Br)cc1)c1ccc(F)c(S(=O)(=O)N2CCCc3ccccc32)c1 | 0.4% | ?
C/C(=N\NC(=S)NC(C)C)c1ccc(Cl)s1 | -11.3% | -9.6%
Cc1ccc(S(=O)(=O)N2CCCc3cc(NC(=O)c4ccc(C(C)(C)C)cc4)ccc32)cc1 | 4.3% | 3.16µM*
CN(C)c1ccc(CNC(=O)Cn2c(=O)oc3cc(S(=O)(=O)N4CCCCCC4)ccc32)cc1 | -6.6% | 6.2%
O=C(CNC(=O)c1ccccc1Cl)OCc1cc(=O)n2ccsc2n1 | 25.1µM* | 12.6µM*
